From PubChem BioAssay AID1458 (National Center for Advancing Translational Sciences (NCATS), 2008)
“And” between values parts separate entries of the source, which are not always exact repeats. Equal entries are not always repeated. The campaign covered roughly 210,000 compounds. About 5,900 (2.8%) were called active. Not shown: some 5% with an inconclusive outcome. What follows is part of a selection rich in actives, with near analogues and random picks from the rest. Unmarked numbers belong to inactive results. Calls come from the whole dose curve; as a rule, active = well fitted activation curve with a large enough effect; inconclusive = small, poorly fitted or top-dose-only effect; inactive = no such curve, though single readings can be large or run the other way.

Test: qHTS Assay for Enhancers of SMN2 Splice Variant Expression; note: nearly all actives have a fitted effect of over 55% in size; for activity change, positive = activation: % of control where 0% means no effect
Details: HEK293 SMN2-luciferase splicing reporter, luminescence, 30-36 h; series mostly up to 46.1 µM; activity change, positive = activation: at the top concentration
In short: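 HEK293 cells carry an SMN2 minigene-luciferase reporter in which exon 7 inclusion puts luciferase in frame. Cells were seeded at 2000 cells/well, attached for 10-12 hours, then exposed to compounds for 30-36 hours at 37C before ONE-Glo luminescence.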
Potency is the fitted concentration of half-maximal effect.

SMILES | activity change, positive = activation | Potency
Cc1cc(NC(=O)c2cnn3cccnc23)n(-c2ccccc2)n1 | -9.99% | –
O=C(O)CCCCc1nc2ccccc2s1 | 11.6% | –
COc1cc(NS(=O)(=O)c2cccs2)cc(OC)c1 | 3.39% | –
O=C(NC1CCN(Cc2ccccc2)CC1)c1ccc(Cn2c(=O)c3ccccc3n(Cc3cccc(F)c3)c2=O)cc1 | 0.0275% | –
Cc1nn(CCOc2ccccc2)c(=O)n1-c1ccccc1F | – | 17.8 µM (active)
Cn1c(=O)cc(OCC(=O)N2CCN(c3ccccc3)CC2)c2ccccc21 | 4.37% | –
CCOC(=O)c1oc2ccc(S(=O)(=O)n3nc(-c4ccccc4OC)cc3N)cc2c1C | -4.54% | –
CCOc1ccc(OCC)c(NC(=O)CN(c2ccc(C)cc2)S(=O)(=O)c2c(C)n[nH]c2C)c1 | -8.29% | –
O=C(Nc1ccc(OC(F)(F)F)cc1)C1CCCN(S(=O)(=O)c2ccc(Br)s2)C1 (centres undefined) | -5.28% | –
CC(C)=C(NC(=O)c1ccccc1)C(=O)N/N=C(\C)c1ccccc1O | -18.1% | –
O=C(c1cc(-c2cccs2)on1)N1CCCCC1 | – | 14.1 µM (active)
CSCCC(Nc1nc2ccccc2s1)C(=O)O (centres undefined) | 0.0276% | –
CCOC(=O)c1c(NC(=O)CSc2cn(CCNC(=O)c3cccc(C(F)(F)F)c3)c3ccccc23)sc2c1CCC2 | 12.3% | –
CCCc1ccc(-c2csc(NC(=O)Cc3cccs3)n2)cc1 | -91.3% | –
CC(=O)N1CCc2cc(Br)cc(S(=O)(=O)CCC(=O)NCCc3ccc(Cl)cc3)c21 | -6.16% | –
Cc1nc(-c2ccc(NC(=O)c3cccs3)cc2)cs1 | – | 3.16 µM (active)
Cc1ccsc1CN(C(=O)c1oc2ccc(Br)cc2c1C)C1CCS(=O)(=O)C1 (centres undefined) | -38.8% | –
CCOC(=O)N1CCc2c(sc3c2c(=O)n(-c2ccc(CC)cc2)c(=O)n3C)C1 | -4.84% | –
COc1ccc(OC)c(NC(=O)C2CCN(S(=O)(=O)c3ccc(C)cc3)CC2)c1 | -5.72% | –
Cc1cccc(NC(=O)/C=C/c2ccc3c(c2)OCO3)n1 | – | 2.24 µM (active)
Cc1ccc(Cl)cc1N1CCN(C(=O)CN2C(=O)COc3ccc(S(=O)(=O)N4CCOCC4)cc32)CC1 | 1.39% | –
Cn1c(=O)c2c(nc(NCCc3ccccc3)n2Cc2ccccc2Br)n(C)c1=O | 2.66% | –
COc1cc(Cl)c(C)cc1NC(=O)CCc1nc2cccnc2n1Cc1cccs1 | -6.37% | –
CSCCC(NS(=O)(=O)c1ccc2c(c1)oc(=O)n2C)C(=O)NCc1ccccc1 (centres undefined) | -3.7% | –
O=C(c1cn(-c2ccccc2)nc1-c1cccnc1)N1CCCCC1 | -3.31% | –
COc1ccc(-c2noc(CN(C)S(=O)(=O)c3ccc(C)cc3)n2)cc1 | -39.1% | –

SMILES | activity change, positive = activation | Potency
CCOC(=O)c1cc(NC(=O)c2cccnc2)cc(C(=O)OCC)c1 | 12.2% | –
Nc1ccc(C(=O)NCc2ccccc2)cc1 | 11% | –
O=C(NC1CC1)c1cccc(Br)c1 | -9.53% | –
COc1ccc(C/C(C)=N/NC(=O)c2cc(C)oc2C)cc1 | -0.732% | –
CCOC(=O)C(Cc1ccccc1)NC(=O)CCc1c(C)nc2c(c(C)nn2-c2ccc(C)c(C)c2)c1C (centres undefined) | 1.02% | –
CC(CC(=O)O)C(=O)c1ccc(Cl)c([N+](=O)[O-])c1 (centres undefined) | 5.72% | –
O=C(NCc1cccnc1)c1cccc(-c2cc3ccccc3oc2=O)c1 | -47.8% | –
Cc1ccc(-c2ccc(CCC(=O)O)n2-c2ccc(C(N)=O)cc2)cc1 | 1.29% | –
O=C(CCOc1ccccc1)NCc1ccccc1 | -5.69% | –
O=C(Cn1c(=O)n(Cc2ccccc2)c(=O)c2sc3ccccc3c21)Nc1ccccc1F | -17.9% | –
COc1c(C)c2c(c(O)c1C/C=C(\C)CCC(=O)O)C(=O)OC2 | – | 501 nM (active) and 631 nM (active) and 398 nM (active)
CCOc1ccc(CCNC(=O)c2csc3c2CCCCC3)cc1 | 10.9% | –
COc1cccc(C(=O)Nc2cc3c(cc2Br)OCCCO3)c1 | – | 10 µM (active)
COc1ccc(C(=O)Nc2nc(-c3ccc(S(=O)(=O)N4CCOCC4)cc3)cs2)cc1 | -69.5% | –
COc1ccc(S(=O)(=O)NCCSc2nnnn2-c2ccccc2)cc1 | -43.5% | –
Cc1ccc(-c2csc(NNC(=O)c3ccccc3)n2)cc1 | 6% | –
Cc1cccc(N2CCN(C(=O)c3oc(=O)c4ccccc4c3-c3ccccc3)CC2)c1C | -0.849% | –
CC(C)(C)OC(=O)N/N=C/c1ccc(C(=O)O)cc1 | 10.1% | –
Cc1cccc(-n2c(C)cc(/C=N/NC(N)=S)c2C)c1 | 2.47% | –
Cc1cnc(C(=O)OCC(=O)N2CCc3ccccc32)cn1 | 2.69% | –
COC(=O)c1c(NC(=O)c2ccc(Cl)c(Cl)c2)sc2c1CCCC2 | -7.09% | –
Cc1ccccc1NC(=O)Cn1c(=O)n(CCc2ccccc2)c(=O)c2ccccc21 | -3.15% | –
O=c1[nH]c(CCl)nc2cc(-c3ccc(Cl)cc3)sc12 | – | 7.08 µM (active)
Cc1ccc(-n2ncc3c(Nc4cccc(C(=O)O)c4)ncnc32)cc1 | – | 14.1 µM (active) and 11.2 µM (active)
Cc1ccc(N/C=C/C(=O)c2ccccc2)cc1C | – | 2.51 µM (active)
COc1ccc(Cl)cc1C(=O)NCc1cn(C)nc1C | 1.02% | –

SMILES | activity change, positive = activation | Potency
COc1cc(OC)c(C(=O)Nc2ccc(N(C)C)cc2)cc1OC | -2.79% | –
O=C(Nc1nnc(C2CC2)s1)c1ccccn1 | – | 2.82 µM (active)
CN(c1ccccc1)S(=O)(=O)c1ccc(Cl)c(C(=O)NCCc2c[nH]c3ccccc23)c1 | -16.4% | –
COc1ccc(Cl)cc1-n1c(CCC(=O)O)ccc1-c1ccc(C)cc1 | -4.16% | –
Cn1c(CC(=O)Nc2ccccc2)nnc1SCC(=O)c1ccccc1 | -15.5% | –
COc1ccc(N=Cc2c(O)[nH]c3ccccc23)cc1OC | – | 14.1 µM (active)
CN(C)S(=O)(=O)c1ccc2oc(SCC(=O)Nc3ccccc3F)nc2c1 | – | 11.2 µM (active)
COc1ccc(-c2noc(COc3ccc(Cl)c(C)c3)n2)cc1 | -34.9% | –
CCOC(=O)c1ccc(NC2Nc3cc(C)nn3S2)cc1 (centres undefined) | -45.1% | –
COc1cc(OC)c(NC(=O)c2c3c(nn2C)-c2ccccc2SC3)cc1Cl | -7.27% | –
COc1ccc(C2=NOC3(CC(=O)N(c4ccc(C)cc4)C3=O)C2)cc1 (centres undefined) | -1.53% | –
Cc1cc(-c2csc(N)n2)c(C)n1-c1ccccc1 | – | 12.6 µM (active)
O=C(Nc1ccccc1)c1ccc2nsnc2c1 | 14% | –
Cc1nonc1C(=O)N/N=C/c1ccc(O)cc1 | 1.94% [at 1.84 µM] | –
COc1cccc(CNC(=O)c2cc(=O)[nH]c3ccc(S(=O)(=O)N4CCCCC4)cc23)c1 | 2.53% | –
CCc1ccccc1N1CC(c2nc3ccccc3n2CCCCOc2ccccc2)CC1=O (centres undefined) | -26.7% | –
Cc1cc(C)nc(N/N=C/c2c(C)oc3ccccc23)n1 | -2.55% | –
COc1cccc(C(=O)Nc2ccc(N3CCCC3)cc2)c1 | – | 8.91 µM (active)
O=C(NCCc1ccccc1)c1ccc(NC2=NC3CS(=O)(=O)CC3S2)cc1 (centres undefined) | -12.9% | –
CCOC(=O)c1cc2c(=O)n3ccccc3nc2n(CC2CCCO2)c1=NC(=O)c1ccccc1Br (centres undefined) | 3.82% | –
CCc1cc(C(N)=O)c(NC(=O)c2ccc(OC)cc2)s1 | – | 11.2 µM (active)
CCc1ccccc1NC(=O)N1CCC2(CC1)Oc1ccccc1C(=O)N2Cc1ccccc1F | 2.64% | –
Cc1ccc(NC(=O)CN2C(=O)CC(C)Sc3ccccc32)c(C)c1 (centres undefined) | -2.75% | –
O=C1CC(c2ccc(F)cc2F)c2cc3c(cc2N1)OCO3 (centres undefined) | 1.33% | –
CC1CCN(c2nc3ccc(C(=O)N4CCN(c5ccccc5)CC4)cc3s2)CC1 | -60.9% | –
COc1cc(OC)c(C2C=C(C(=O)O)Nc3ncnn32)cc1OC (centres undefined) | -0.129% | –

SMILES | activity change, positive = activation | Potency
CO[C@@]12[C@@H](COC(N)=O)C3=C(C(=O)C(C)=C(N)C3=O)N1C[C@@H]1N[C@@H]12 | -77.1% | –
CCc1ccc(S(=O)(=O)Nc2cc3c(C(=O)OCc4ccccc4)c(C)oc3c3ccccc23)cc1 | -8.12% | –
CCOc1cccc(C(=O)Nc2nnc(-c3cccs3)s2)c1 | – | 12.6 µM (active)
O=C(O)C1CCN(C(=O)OCc2ccccc2)CC1 | – | 17.8 µM (active)
Cc1ccc(CN(C(=O)COc2ccc(Cl)cc2C)C2CCS(=O)(=O)C2)o1 (centres undefined) | 11.9% | –
CCOC(=O)c1c(NC(=O)/C(C#N)=C/c2ccccc2)sc2c1CCC2 | 4.92% | –
CCCCCn1c(CCCNC(=O)c2ccccc2OC)nc2ccccc21 | -46.9% | –
Cc1cccc(NC(=O)c2ccc3ccccc3n2)n1 | – | 12.6 µM (active)
Cc1ccccc1NC(=O)Cn1c(=O)n(CCCCC(=O)NCc2ccccc2Cl)c(=O)c2ccccc21 | -3.56% | –
COc1ccc(C2(Nc3cccc(F)c3)C(=O)c3ccccc3C2=O)cc1 | 10.5% | –
N/C(=N\OC(=O)c1cc(-c2ccccc2)nc2ccccc12)c1ccncc1 | -9.96% | –
O=C(Nc1cccc(NC(=O)c2ccc(Br)cc2)c1)c1ccccc1 | 1.19% | –
COC(=O)c1ccc(CSc2ccccc2C)o1 | – | 8.91 µM (active)
COC(=O)Cn1cc(C(=O)c2cccs2)c2ccccc21 | 8.54% | –
CCC(=O)NC(=S)Nc1ccc(NC(=O)c2ccco2)c(Cl)c1 | -1.02% | –
COc1ccc(-c2nn(-c3ccccc3)cc2/C=C\C(=O)Nc2ccc(C(=O)O)cc2)cc1 | -2.02% | –
CCOC(=O)c1c(NC(=O)c2ccc(N3CCOCC3)c([N+](=O)[O-])c2)sc(C)c1C | -0.319% | –
CNC(=S)N1N=C(c2ccccc2)CC1c1ccc(Br)cc1 (centres undefined) | -10.1% | –
Cn1c(COc2ccccc2C(C)(C)C)nc2ccccc21 | 0.0855% | –
CCOC(=O)c1cc2c(=O)n3ccccc3nc2n(CCCOC)c1=NC(=O)C(C)(C)Oc1ccc(Cl)cc1 | 9.26% | –
COc1ccc(C(=O)CSc2nnc(-c3ccco3)o2)cc1 | 0.989% | –
Cc1ccc2oc(=O)c3cnn(CC(=O)NCc4ccccc4Cl)c3c2c1 | -0.578% | –
O=C(Nc1ccc2c(c1)CCC2)c1ccc(Br)s1 | – | 5.62 µM (active)
CCOc1ccc(S(=O)(=O)c2cn(Cc3ccccc3)c3ccc(OCC)cc3c2=O)cc1 | 1.43% | –
CCOC(=O)c1c(NC(=O)c2cc(CC)on2)sc(C(C)=O)c1C | 9.96% | –
CC(C)c1ccc(NC(=O)NC2CCCCC2)cc1 | – | 11.2 µM (active)
